Structures can show the parent of a compound that is named as a salt. ± gives the standard error. In all, about 1,300 compounds went through this assay and about 130 (10%) showed an effect of 50% or more. Shown is part of a subset that was picked to be rich in strong results.
System: Trichoderma virens ATCC 9645
Assay: growth yield (OD600) with compound + IPBC relative to untreated control; higher = less growth inhibition
Conditions: compound concentration: 100 uM, IPBC concentration: 200 ng/ml
How it was run: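 Trichoderma virens ATCC 9645 spores from 7-day potato dextrose agar plates were suspended in potato dextrose broth at 15,000 spores ml^−1. Aliquots of 100 μl with library compounds at 100 μM final, with or without a co-applied biocide at 200 ng ml^−1, were grown in 96-well plates at 30 °C. OD600 was read at 40 h and 72 h on a BioTek EL800. Growth is expressed relative to the control without either agent, as means of duplicate screens.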

SMILES: CC(=O)NCCCS(=O)(=O)O [Acamprosate calcium] + CCCCNC(=O)OCC#CI [3-iodo-2-propynyl butylcarbamate (IPBC)]
- growth yield (40 h): 102.9 ± 0.32%
- growth yield (72 h): 94.3 ± 2.4%

SMILES: NC(=O)C[S+]([O-])C(c1ccccc1)c1ccccc1 (configuration not stated) [Modafinil] + CCCCNC(=O)OCC#CI [3-iodo-2-propynyl butylcarbamate (IPBC)]
- growth yield (40 h): 82 ± 3.5%
- growth yield (72 h): 93.5 ± 2.9%

SMILES: CO[C@@H]1[C@@H](OC(N)=O)[C@@H](O)[C@H](Oc2ccc3c(O)c(NC(=O)c4ccc(O)c(CC=C(C)C)c4)c(=O)oc3c2C)OC1(C)C [Novobiocin sodium salt] + CCCCNC(=O)OCC#CI [3-iodo-2-propynyl butylcarbamate (IPBC)]
- growth yield (40 h): 91.7 ± 12%
- growth yield (72 h): 115 ± 14%

SMILES: CCCCC(=O)O[C@H]1CC[C@H]2[C@@H]3CCc4cc(O)ccc4[C@H]3CC[C@]12C [Estradiol Valerate] + CCCCNC(=O)OCC#CI [3-iodo-2-propynyl butylcarbamate (IPBC)]
- growth yield (40 h): 92.29 ± 0.48%
- growth yield (72 h): 92.2 ± 2.4%

SMILES: CC(=O)CC(c1ccccc1)c1c(O)c2ccccc2oc1=O (configuration not stated) [Warfarin] + CCCCNC(=O)OCC#CI [3-iodo-2-propynyl butylcarbamate (IPBC)]
- growth yield (40 h): 88.5 ± 2.1%
- growth yield (72 h): 93.03 ± 0.1%

SMILES: Clc1ccc(C(Cn2ccnc2)OCc2csc3c(Cl)cccc23)c(Cl)c1 (configuration not stated) [Sertaconazole nitrate] + CCCCNC(=O)OCC#CI [3-iodo-2-propynyl butylcarbamate (IPBC)]
- growth yield (40 h): 3.97 ± 0.16%
- growth yield (72 h): 3.57 ± 0.42%

SMILES: O=C(C1CCCCC1)N1CC(=O)N2CCc3ccccc3C2C1 (configuration not stated) [Praziquantel] + CCCCNC(=O)OCC#CI [3-iodo-2-propynyl butylcarbamate (IPBC)]
- growth yield (40 h): 71 ± 7.5%
- growth yield (72 h): 87.3 ± 3.8%

SMILES: NS(=O)(=O)c1cc2c(cc1Cl)NC(C(Cl)Cl)NS2(=O)=O (configuration not stated) [Trichlormethiazide] + CCCCNC(=O)OCC#CI [3-iodo-2-propynyl butylcarbamate (IPBC)]
- growth yield (40 h): 97.5 ± 16%
- growth yield (72 h): 97.3 ± 12%

SMILES: C[C@@H]1CN([C@H]2CC[C@](C#N)(c3ccc(F)cc3)CC2)CC[C@]1(C(=O)O)c1ccccc1 [Levocabastine hydrochloride] + CCCCNC(=O)OCC#CI [3-iodo-2-propynyl butylcarbamate (IPBC)]
- growth yield (40 h): 118 ± 11%
- growth yield (72 h): 111 ± 7.3%

SMILES: CN[C@@H]1[C@@H](O)[C@@H](O[C@@H]2[C@@H](O)[C@H](O[C@H]3OC(CN)=CC[C@H]3N)[C@@H](N)C[C@H]2N)OC[C@]1(C)O [Sisomicin sulfate] + CCCCNC(=O)OCC#CI [3-iodo-2-propynyl butylcarbamate (IPBC)]
- growth yield (40 h): 85.6 ± 3.6%
- growth yield (72 h): 91.9 ± 3.6%

SMILES: Cc1ccccc1OCC(O)CO (configuration not stated) [Mephenesin] + CCCCNC(=O)OCC#CI [3-iodo-2-propynyl butylcarbamate (IPBC)]
- growth yield (40 h): 93.7 ± 2.9%
- growth yield (72 h): 99 ± 0.63%

SMILES: CCOc1ccc2c(c1)C(C)=CC(C)(C)N2 [Ethoxyquin] + CCCCNC(=O)OCC#CI [3-iodo-2-propynyl butylcarbamate (IPBC)]
- growth yield (40 h): 98.3 ± 17%
- growth yield (72 h): 98.9 ± 12%

SMILES: CNCC(O)c1ccc(O)cc1 (racemic) [(+,-)-Synephrine] + CCCCNC(=O)OCC#CI [3-iodo-2-propynyl butylcarbamate (IPBC)]
- growth yield (40 h): 81.3 ± 3.8%
- growth yield (72 h): 93.8 ± 6.3%

SMILES: C[C@]12C=CC(=O)C=C1CC[C@@H]1[C@@H]2C(=O)C[C@@]2(C)[C@H]1CC[C@]2(O)C(=O)CO [Prednisone] + CCCCNC(=O)OCC#CI [3-iodo-2-propynyl butylcarbamate (IPBC)]
- growth yield (40 h): 90.9 ± 1.9%
- growth yield (72 h): 91.5 ± 1.3%

SMILES: CCCC(C)C1(CC)C(=O)NC(=O)NC1=O (configuration not stated) [Pentobarbital] + CCCCNC(=O)OCC#CI [3-iodo-2-propynyl butylcarbamate (IPBC)]
- growth yield (40 h): 87.4 ± 2.9%
- growth yield (72 h): 94.2 ± 2.7%

SMILES: CCC(C)(CN(C)C)OC(=O)c1ccccc1 (configuration not stated) [Amyleine hydrochloride] + CCCCNC(=O)OCC#CI [3-iodo-2-propynyl butylcarbamate (IPBC)]
- growth yield (40 h): 88 ± 1.3%
- growth yield (72 h): 92 ± 2%

SMILES: CCc1c(C)[nH]c2c1C(=O)C(CN1CCOCC1)CC2 (configuration not stated) [Molindone hydrochloride] + CCCCNC(=O)OCC#CI [3-iodo-2-propynyl butylcarbamate (IPBC)]
- growth yield (40 h): 102 ± 13%
- growth yield (72 h): 101 ± 8.9%

SMILES: COc1ccc(Cl)cc1C(=O)NCCc1ccc(S(=O)(=O)NC(=O)NC2CCCCC2)cc1 [Glibenclamide] + CCCCNC(=O)OCC#CI [3-iodo-2-propynyl butylcarbamate (IPBC)]
- growth yield (40 h): 101 ± 6.8%
- growth yield (72 h): 108 ± 5.5%

SMILES: C/C=C(/C(=C/C)c1ccc(O)cc1)c1ccc(O)cc1 [Dienestrol] + CCCCNC(=O)OCC#CI [3-iodo-2-propynyl butylcarbamate (IPBC)]
- growth yield (40 h): 94.8 ± 3.3%
- growth yield (72 h): 93.8 ± 2.3%

SMILES: CC(C)OC(=O)CCC/C=C\C[C@@H]1[C@@H](CC[C@@H](O)CCc2ccccc2)[C@H](O)C[C@@H]1O [Latanoprost] + CCCCNC(=O)OCC#CI [3-iodo-2-propynyl butylcarbamate (IPBC)]
- growth yield (40 h): 90.5 ± 1.9%
- growth yield (72 h): 93 ± 3.9%

SMILES: c1ccc(-c2ccc(C(c3ccccc3)n3ccnc3)cc2)cc1 (configuration not stated) [Bifonazole] + CCCCNC(=O)OCC#CI [3-iodo-2-propynyl butylcarbamate (IPBC)]
- growth yield (40 h): 4.92 ± 0.16%
- growth yield (72 h): 3.25 ± 0.1%

SMILES: N#Cc1ccc(C(c2ccc(C#N)cc2)n2cncn2)cc1 [Letrozole] + CCCCNC(=O)OCC#CI [3-iodo-2-propynyl butylcarbamate (IPBC)]
- growth yield (40 h): 98.6 ± 8.1%
- growth yield (72 h): 98.5 ± 1.6%

SMILES: O=C1O[C@H]([C@@H](O)CO)C(O)=C1O [Ascorbic acid] + CCCCNC(=O)OCC#CI [3-iodo-2-propynyl butylcarbamate (IPBC)]
- growth yield (40 h): 92.1 ± 0.95%
- growth yield (72 h): 96.28 ± 0.63%

SMILES: CCc1oc2ccccc2c1C(=O)c1cc(Br)c(O)c(Br)c1 [Benzbromarone] + CCCCNC(=O)OCC#CI [3-iodo-2-propynyl butylcarbamate (IPBC)]
- growth yield (40 h): 43.68 ± 0.16%
- growth yield (72 h): 99.3 ± 8.1%

SMILES: O=[N+]([O-])O[C@H]1CO[C@H]2[C@@H]1OC[C@H]2O[N+](=O)[O-] [Isosorbide dinitrate] + CCCCNC(=O)OCC#CI [3-iodo-2-propynyl butylcarbamate (IPBC)]
- growth yield (40 h): 90.9 ± 7.6%
- growth yield (72 h): 94.4 ± 5.7%

SMILES: O=c1oc2ccccc2c(O)c1Cc1c(O)c2ccccc2oc1=O [Dicumarol] + CCCCNC(=O)OCC#CI [3-iodo-2-propynyl butylcarbamate (IPBC)]
- growth yield (40 h): 92.3 ± 6.5%
- growth yield (72 h): 93.2 ± 3%

Source: the supplement of paper PMC8007513
